# Assay outcomes deposited in PubChem by National Center for Advancing Translational Sciences (NCATS).
# Pf growth 48h – inhibits P. falciparum growth in the first generation, 48 h | AID 504832 | 5.9% of 310,000 active | Potency, µM (doses to about 28.7 µM), actives largely listed as inhibitors | P. falciparum luciferase growth in erythrocytes, 48 h
#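 Parasite viability was followed by luminescence of a genomically integrated firefly luciferase. Cultures held 0.1% parasitemia at 2% hematocrit (final), incubated under 5% CO2 at 37 C.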
# HCV inh – inhibitors of hepatitis C virus infection | Huh7.5.1 HCVcc-Cre infection, luciferase reporter, 44 h | Potency, µM (series often up to 41.8 µM), usual class: inhibitors | 3.4% of 340,000 active | AID 651820
#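 Infectious HCVcc-Cre (~0.5 moi) was added to cells just after compound, with cells seeded 4 h earlier at 1,000 per well. Luciferase activity after 44 h culture reported infection; substrate was incubated 15 min at room temperature before reading.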
# Shiga inhibitor – blocks Shiga toxin action in Vero cells. AID 2315. 9.2% of 290,000 active. Vero cells, Shiga toxin protein synthesis inhibition reporter. inhibition, % at 38.7 µM; in the data active means inhibition mostly above about 28%, no sharp cut-off; inactive means mostly below about 43%
# Pf growth 96h – P. falciparum growth inhibition at 96 hours | P. falciparum luciferase reporter growth, 96 h | Potency, µM (series often up to 28.7 µM), hits mostly inhibitors | 6.9% of 320,000 active | AID 504834
#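 Two parasite generations (96 h, 37 C, 5% CO2) of compound exposure in infected erythrocytes (0.05% parasitemia, 2% hematocrit). Luciferase-reporter P. falciparum; decreased luminescence indicates inhibited growth, aimed at apicoplast-acting delayed death.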
# HCMV inh – human cytomegalovirus inhibition; HFF cells, HCMV-luciferase reporter, 72 h; hits give low values; activity change, negative = inhibition, % at 57.5 µM; 4.5% of 410,000 active; in the data active means activity change below about -60%; inconclusive means no clear call, values can overlap the other calls; inactive means above about -39%
#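 Cell-based, HFFs, 1000 cells/well, 16 h 37C; cpds in DMSO + HCMV-luc, MOI 1 PFU/cell; 72 h 37C; OneGlo luminescence after 5 min RT; norm. to buffer vs Salinomycin 10uM.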
# Cycloheximide cs – affects cycloheximide protein synthesis inhibition readout, counter-screen | cell reporter, cycloheximide protein synthesis inhibition counterscreen | max response, % | 12% of 300,000 active | AID 2314; in the data active means max response mostly above about 13%, no sharp cut-off; inactive means mostly below about 14%; further: read at 38.3 µM for the half of the compounds with a filed dose
# Hits are given with their value; n = inactive; u = inconclusive; x = not tested or not shown; [ ] = remark or other dose. Compounds with a hit are over-represented: about 21% of the library has one in this group of screens. Unless noted, the call rests on the fitted dose curve; in most records, active means well fitted inhibition curve with a large enough effect; inconclusive means small, poorly fitted or top-dose-only effect, or another doubt; inactive means no such curve, though single readings can be large or run the other way.
SMILES,Pf growth 48h,HCV inh,Shiga inhibitor,Pf growth 96h,HCMV inh,Cycloheximide cs
Cc1ccccc1C[n+]1cccc2ccccc21,0.37µM,n,x,u,n,x
COc1ccc(NC(=O)c2ccc3c(c2)OCO3)cc1[N+](=O)[O-],n,n,59.5,n,n,31.2
COc1ccc(-c2noc(CCC(=O)NCCCN3CCC(Cc4ccccc4)CC3)n2)cc1,n,2.5µM,n,n,u,n
Cc1ccc(C(=O)CSc2nnc(-c3ccco3)o2)o1,n,n,56,x,n,40
CCN(CC(=O)Nc1c(F)cccc1F)C(=O)C1=COCCO1,n,n,x,n,n,x
O=C(Nc1ccccc1)Nc1nnc(-c2ccccc2)o1,n,n,n,u,n,n
COc1ccc(CN2CCNC(=O)C2CC(=O)NCCSc2nccn2C)cc1OC (centres undefined),n,n,n,n,n,n
COC(=O)c1ccc(-n2c(C)cc(C(=O)COC(=O)CNS(=O)(=O)c3ccc(C)cc3)c2C)cc1,n,n,n,n,n,n
O=C(NCc1ccco1)c1nc2ccccc2s1,n,n,77,x,n,23
Cc1ccc(C)c(NC(=O)C2CCCN(S(=O)(=O)c3cccnc3)C2)c1 (centres undefined),n,n,n,u,n,n
Cc1ccc(OC(=O)N(C)C[C@@H]2OCc3cn(nn3)CCCC(=O)N([C@@H](C)CO)C[C@H]2C)cc1,x,x,x,x,n,x
COc1cc(/C=C2/C(=N)N3N=C(CC(=O)N4CCOCC4)SC3=NC2=O)ccc1OCc1ccccc1,n,n,35,n,n,21
CC(C)[C@H](NC(=O)c1ccccc1F)C(=O)OCC(=O)Nc1sccc1C(N)=O,x,u,x,x,n,x
CN(C)C(=O)/C(=C/c1cn(-c2ccccc2)nc1-c1cccc([N+](=O)[O-])c1)NC(=O)c1ccccc1,n,n,n,n,n,n
CC(C)c1cc(C(=O)N2CCCC(Nc3ccc(F)cc3)C2)n[nH]1 (centres undefined),n,x,n,n,n,19
COc1ccc(C(=O)COC(=O)CCc2ccccc2)cc1,n,n,n,n,n,n
CCOc1ccc(N2C(=O)S/C(=C\c3ccc(O)c(OCC)c3)C2=O)cc1,u,u,n,u,u,n
C=CCNc1cccc(Br)c1,x,n,x,x,n,x
CC(=O)Nc1ccc(-n2cc3c(c2-c2ccc(C)cc2)c(=O)n(C)c(=O)n3C)cc1,x,x,x,x,n,x
O=C(CCn1cnnn1)NC1CCCN(Cc2ccccc2F)C1 (centres undefined),n,x,n,13µM,n,n
CC(CCc1ccco1)NC(=O)c1cc2c(-c3ccccc3F)nn(C)c2s1 (centres undefined),x,18µM,n,u,n,n
COc1ccc(Cc2nc(-c3cccs3)no2)cc1,n,n,69.8,n,n,32.8
Cc1cc(NC(=O)CCCS(=O)(=O)c2nc(-c3cccs3)cc(C(F)(F)F)n2)no1,u,11.2µM,n,n,n,n
COc1ccc(NC(=O)c2ccc3c(c2)OCO3)cc1S(=O)(=O)N1CCOCC1,x,n,x,x,n,x
COCCNC(=O)c1cc(OC)c(OC)cc1[N+](=O)[O-],n,n,n,n,n,n
SMILES,Pf growth 48h,HCV inh,Shiga inhibitor,Pf growth 96h,HCMV inh,Cycloheximide cs
CC(=O)Nc1nc2ccc(Br)cc2s1,n,u,n,u,n,21
O=C(Nc1cccnc1)c1ccccc1F,n,n,n,n,n,n
Cc1ccc(CN2CCN(Cc3ccon3)CC2CCO)cc1 (centres undefined),n,n,n,10µM,n,n
C/C(CC(=O)Nc1ccc(N(C)C)cc1)=N\NC(=O)c1cnccn1,u,n,63,n,n,23
O=C(Nc1ccc(Cl)cn1)c1ccc([N+](=O)[O-])o1,u,u,118.7,n,n,44.7
CN(C)c1cccc(C(=O)NN2C(=O)NC3(CCCCC3)C2=O)c1,n,n,x,n,n,x
Cc1c(NS(=O)(=O)c2ccc(N(C)C3CCCCC3)c([N+](=O)[O-])c2)c(=O)n(-c2ccccc2)n1C,u,n,n,10µM,n,n
O=C(CC1SCCNC1=O)Nc1cccc(Cl)c1 (centres undefined),n,n,38.9,x,n,16.6
CCc1cccc(CC)c1NC(=O)/C(C#N)=C/c1ccccc1C(F)(F)F,n,11µM,n,u,-103,n
O=C(NCCO)c1nc2ccccc2s1,n,n,37,n,n,n
COc1cc(/C=C/c2ccc3cccc(O)c3n2)cc(Cl)c1OC,n[0.00184 µM],u,127,3.7µM,n,52
CC1CCc2sc(C(=O)N=Nc3c(O)[nH]c4ccccc34)cc2C1 (centres undefined),n,n,n,n,x,n
COc1ccc(C(=O)N/C=C/n2cnc3cc(C(F)(F)F)ccc32)cc1,n,u,n,n,n,n
CN(C)C(=O)CSc1cccc2cccnc12,n,u,n,n,n,12
COc1ccc(C)cc1NC(=O)CN1C(=O)C(=O)N(C2CCCC2)C1=O,n,n,x,n,n,x
CCCN1C(C(=O)c2ccccc2)=C(OC(=O)c2ccc(F)cc2)c2ccccc2S1(=O)=O,x,x,x,x,-90,x
CC(C)C(=O)Nc1cc2c(cc1C(=O)c1ccccc1)OCCO2,u,n,n,1.3µM,n,n
CCCCOc1ncnc2c1[nH]c1ccc(OC)cc12,n,u,77,n,n,56
Cc1ccc(C)c2c1cc(C)c1nnc(SCc3ccccn3)n12,u,n,n,n,n,n
O=C(NCc1ccccc1Cl)c1cc2c(s1)-c1ccccc1SC2,x,x,x,x,n,x
CCOc1ccc(CNC(=O)C(C)n2nc(C)c3c(C)n(-c4ccccc4)nc3c2=O)cc1 (centres undefined),u,n,n,n,u,n
Cc1cc(C)n2nc(SCC(=O)NC(=O)c3ccccc3)nc2n1,x,n,x,x,n,x
COCCN1C(=O)c2cc(C(=O)Nc3cccc(F)c3)ccc2C1Nc1cccc(F)c1 (centres undefined),n,u,n,u,n,n
O=C(Oc1ccccc1C(=O)Nc1ccccc1)c1ccc(Br)c([N+](=O)[O-])c1,n,n,26,n,n,50
COC(=O)c1ccc(Oc2c(F)c(F)nc(N3CCOCC3)c2F)cc1,n,n,n,n,n,n
C=CCN=C1NN=C(c2cc(C)n(CCOC)c2C)CS1,u,n,n,n,-96,n
Cc1ccc(OCC(=O)NCc2cccs2)c([N+](=O)[O-])n1,n,n,n,n,n,n
COc1ccc(C(=O)NC(=S)N2CCC(C)CC2)cc1,x,n,n,n,n,26
COc1cc(/C=C/C(=O)NCCc2ccc(S(N)(=O)=O)cc2)ccc1OCC#N,u,n,n,11.7µM,u,n
